# Bioassay records from PubChem BioAssay.
# PK Bst: Pyruvate Kinase; Potency, µM; AID 361, 2006; purified pyruvate kinase, luminescence ATP production; ribose 5-phosphate activator present at AC10; 51,000 tested, 1.2% active; in the data active means potency below about 11 µM; inconclusive means mostly about 12 µM to 25 µM;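 the screen sought inhibitors and activators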;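 further: scaled between full activation by ribose 5 phosphate and full inhibition by luteolin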
# Tau filament bind: qHTS Assay for Tau Filament Binding; recombinant tau filaments, thioflavin S fluorescence, 15 h; filaments grown with octadecylsulfate alongside compound; Potency, µM (highest dose often 57.1 µM), for the others: at the highest dose activity change, negative = inhibition; 71,000 tested, 2% active; AID 596, 2007;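 further: on the % scale 0 is the no-effect control and ±100 the full control effect; actives lower thioflavin S fluorescence by blocking filaments or displacing dye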
#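 His-tagged recombinant human tau (exons 2, 3, 10; 1 uM final) fibrillized with 30 uM sodium octadecylsulfate, 15 h at 37 C, in pH 7.4 HEPES buffer with 10 uM thioflavine S and 5 mM DTT. Reduced ThS fluorescence (450/510 nm) marks activity.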
# HEK293 cAMP cs: qHTS Assay for Agonists of the Thyroid Stimulating Hormone Receptor: Activators of Intracellular cAMP Concentrations in Parental HEK 293; parental HEK293 CNG cAMP sensor, membrane potential fluorescence; Potency, µM (highest dose often 57.1 µM), without a hit: top-dose activation, hits mostly activators; 73,000 tested, 2.5% active; AID 938, 2007; further: % of control where 0% means no effect; nearly all actives have a fitted effect of over 55% in size
#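 Parental HEK 293 cells stably expressing a modified CNG channel (no TSHR) report cAMP rise as membrane depolarization. Membrane potential dye with 100 uM RO 20-1724 was loaded for 60 min at room temperature, then compound added for 30 min; fluorescence read at 590 nm.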
# Luciferase inh: qHTS Assay for Inhibitors of Firefly Luciferase | Luciferin 4-monooxygenase (Photinus pyralis), P08659 | purified firefly luciferase, luminescence, 8 min | Potency, µM (titrated, usually from 57.1 µM), for the others: at the highest dose activity change, negative = inhibition, usual class: inhibitors | 72,000 tested, 2.2% active | AID 411, 2009; further: on the % scale 0 is the no-effect control and ±100 the full control effect; nearly all actives have a fitted effect of over 40% in size
#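 Luminescence read-out after 8 min at room temperature; enzyme reaction used luciferin plus 10 uM ATP (linear range) in imidazole buffer pH 7.2 with KCl, MgCl2, Tween 20 and BSA. Each sample was run as a titration.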
# TSHR ag: qHTS Assay for Agonists of the Thyroid Stimulating Hormone Receptor; HEK293-CNG-TSHR cells (CNG channel as cAMP sensor), membrane potential dye, cAMP; Potency, µM (titrated, usually from 57.1 µM), without a hit: top-dose activation, hits mostly activators; 73,000 tested, 0.48% active; active means well fitted activation curve with a large enough effect in the main read-out, with a control signal flat, not every such curve was filed as active; inconclusive means small, poorly fitted or top-dose-only effect, or a change in a side signal; inactive means no such curve, though single readings can be large or run the other way; % of control where 0% means no effect;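 further: the control signal comes from parental cells without the receptor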
# Target sequence (P16473 whole entry, looked up): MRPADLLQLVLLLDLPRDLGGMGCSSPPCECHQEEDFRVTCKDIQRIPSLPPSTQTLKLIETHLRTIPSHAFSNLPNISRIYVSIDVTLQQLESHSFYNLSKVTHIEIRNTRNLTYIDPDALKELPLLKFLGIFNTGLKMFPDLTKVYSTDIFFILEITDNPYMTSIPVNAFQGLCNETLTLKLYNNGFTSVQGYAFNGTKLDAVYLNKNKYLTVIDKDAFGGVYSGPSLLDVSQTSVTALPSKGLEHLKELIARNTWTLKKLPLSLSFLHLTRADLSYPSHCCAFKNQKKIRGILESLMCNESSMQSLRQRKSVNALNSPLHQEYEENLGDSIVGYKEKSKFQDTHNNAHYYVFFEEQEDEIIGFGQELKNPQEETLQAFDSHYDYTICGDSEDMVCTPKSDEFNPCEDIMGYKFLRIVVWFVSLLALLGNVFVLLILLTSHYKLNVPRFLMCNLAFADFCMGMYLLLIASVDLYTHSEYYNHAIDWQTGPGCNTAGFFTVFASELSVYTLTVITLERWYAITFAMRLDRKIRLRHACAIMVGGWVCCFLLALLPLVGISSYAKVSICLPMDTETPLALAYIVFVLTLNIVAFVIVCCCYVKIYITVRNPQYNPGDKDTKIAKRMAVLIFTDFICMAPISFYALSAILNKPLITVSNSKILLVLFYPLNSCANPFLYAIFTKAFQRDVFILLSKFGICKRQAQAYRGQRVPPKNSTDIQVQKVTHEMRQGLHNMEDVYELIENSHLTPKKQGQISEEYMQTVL
#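 cAMP rise detected as CNG-channel membrane depolarization by fluorescent dye (emission 590 nm), 30 min after compound, following 60 min dye loading containing 100 uM RO 20-1724 at room temperature. Cells: TSHR/CNG HEK 293, with parental CNG HEK 293 as control.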
# ERK AVP inh: qHTS Assay for Inhibitors of the ERK Signaling Pathway using a Homogeneous Screening Assay; Potency, µM (highest dose often 57.5 µM), for the others: top-dose activity, negative = inhibition, actives largely listed as inhibitors; HEK293-V1b, vasopressin-stimulated pERK AlphaScreen; AID 995, 2007; 72,000 tested, 0.99% active; further: on the % scale 0 is the no-effect control and ±100 the full control effect; nearly all actives have a fitted effect of over 55% in size
#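 Overnight-seeded V1b-HEK293 cells in 1% FBS got compound, then vasopressin (25 nM final, 5 min, 37C), then lysis buffer. AlphaScreen detection of phospho-ERK; activity normalized to basal and full-stimulation controls.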
# * = called active by the depositor; i = inactive; u = inconclusive; x = no result given; [ ] = remark or other dose. The list is not random: actives were taken first. Their share in the collection is about 7.2%. Unless noted, the call rests on the fitted dose curve; in most records, active means well fitted curve in the direction sought with a large enough effect; inconclusive means small, poorly fitted or top-dose-only effect, or another doubt; inactive means no such curve, though single readings can be large; an effect the other way counts as inactive or inconclusive. Potency means the concentration at half of the fitted maximal effect.
SMILES,PK Bst,Tau filament bind,HEK293 cAMP cs,Luciferase inh,TSHR ag,ERK AVP inh
COc1ccc(-c2nnc(-c3cccs3)o2)cc1OC,x,18%,10%,13µM*,6%,u
OCC1OC(n2cnc3c(=S)nc[nH]c32)C(O)C1O (stereo not given),x,x,x,x,x,5%
CCCn1c(=O)c2ccccc2n2c(SCC(=O)NCc3cccs3)nnc12,x,-2%,20µM*,0%,u,u
CCOC(=O)c1ccc(Oc2nc(NC)nc(SC)n2)cc1,>57,152%,2%,-1%,3%,-4%
CCOC(=O)c1ccc(Oc2nc(NC(C)(C)C)nc(N(C)C)n2)cc1,>57,-13%,25µM*,-2%,u,-4%
Cc1ccsc1-c1nc(CSCC(=O)NCc2ccc3c(c2)OCO3)c(C)o1,x,24%,20%,2%,20µM*,u
CCC(=O)Nc1ccc(OC)cc1OC,>57,-29%,13%,1%,15%,-14%
CCOc1cc(N2CCOCC2)c(OCC)cc1NC(=O)c1cc(-c2ccco2)nc2ccccc12,>57,10µM*,-14%[2.29 µM],-6%,4%,u
COc1ccc(Nc2cc(C)nc3ccccc23)cc1,i,x,x,2%[25.5 µM],x,x
O=C(CSc1nnc(-c2ccccc2)o1)c1ccc2c(c1)OCCO2,>57,18%,u,3%,u,0%
CN=Cc1sc2ccccc2c1O,x,-16%,2%,-17%,-4%,24%
COc1ccccc1CNc1ncnc2c1nnn2Cc1ccccc1,>57,41%,13µM*,-3%,u,-10%
Cn1c(=O)c(CCc2ccccc2)nc2cnc(N3CCNCC3)nc21,x,32%,14%,-8%[11.4 µM],20%,-6%
Cc1ccc(C2/C(=C(/O)c3cnn(-c4ccccc4)c3C)C(=O)C(=O)N2CCN2CCOCC2)o1 (stereo not given),>26,x,x,-6%[25.5 µM],x,x
FC(F)(F)c1cc(CO[C@@H]2CCCN[C@H]2c2ccccc2)cc(C(F)(F)F)c1,x,-12%,22%,-1%,x,-21%
NC1=NCCCC1,x,u,-1%,0%,-4%,0%
COc1ccccc1C(=O)Nc1ccccn1,u,114%,2%,16µM*,2%,-20%
CN(C)C(=O)c1ccc(-c2cncnc2Nc2ccc(F)cc2)cc1,x,-1%,u,-3%[2.29 µM],u,-12%
O=P(CCNCc1ccco1)(c1ccccc1)c1ccccc1,x,-8%,u,0%,u,5%
CCCCNc1nc(C)nc2c1nc(-c1ccccc1)n2CCN(C)C,x,9%,25µM*,x,u,-5%
Cc1cnc(NC(=O)c2ccc(-c3nc4ccccc4s3)o2)s1,i,u,12%,-6%,14%,20µM*
O=S(=O)(c1ccc2c(c1)OCCO2)N(Cc1ccc(F)cc1)Cc1nnc(-c2cccs2)o1,>57,16%,2µM*,-1%,u,25%
O=c1[nH]c2ccccc2n1CCCSCCCn1c(=O)[nH]c2ccccc21,>57,18%,24%,-4%,x,32µM*
COc1ccc(CCn2c(C)cc(C(=O)CSc3nnnn3C)c2C)cc1,>57,8%,u,2%,u,2%
CCOC(=O)C1=C(C)Nc2nc(SC)nn2C1c1ccc(C(=O)OC)cc1 (stereo not given),>57,-12%,12%,3%,16µM*,14%
SMILES,PK Bst,Tau filament bind,HEK293 cAMP cs,Luciferase inh,TSHR ag,ERK AVP inh
CCCn1c(-c2ccc(F)cc2)nc2c(NCCCN(C)C)nc(C)nc21,x,3%,25µM*,x,u,0%
CCOC(=O)c1[nH]c2c(c1C)C(=O)CC(c1ccco1)C2 (stereo not given),x,4%,32µM*,0%,u,-27%
O=C(COc1ccccc1Cl)N1CCN(c2ncccn2)CC1,>57,4%,-2%,0%,-4%,-13%
CS(=O)(=O)N1CCC2(CCCN(c3ccccn3)C2)CC1,x,9%,u,-1%[11.4 µM],u,10%
O=c1c2ccccc2nc2c3ccccc3c3nncn3n12,0.9*,-1%,-2%,2%,8%,1%
COc1ccc(OC)c(C(C(=O)NCc2ccco2)N(C(=O)Cn2nnc3ccccc32)C(C)C)c1 (stereo not given),>57,4%,16µM*,1%,u,10%
Cn1cnc2cc(OC(=O)c3ccccc3)ccc21,i,-3%,5%,16µM*,-16%,-22%
C[C@H](O)[C@H](O)[C@@H]1CNc2nc(N)[nH]c(=O)c2N1,x,-4%,-3%,-1%,9%,26%
CC(C)(C)c1cc(C(=O)/C=C/c2ccc(C(=O)O)cc2)cc(C(C)(C)C)c1,x,x,28%,x,19%,u
Cc1ccc(C(C)(C)C)cc1,x,-8%,6%,x,u,10%
O=C(Cc1coc2ccc3ccccc3c12)N1CCN(c2ncccn2)CC1,11*,-3%,u,-33%,u,-17%
COc1ccc(COC(=O)N/N=C2/C[C@@H](O)[C@@H](O)[C@@H]3[C@H]4C(=O)N(c5ccc(F)cc5F)C(=O)[C@@H]4CC[C@@H]23)cc1,x,x,-1%[11.4 µM],-1%[11.4 µM],1%[11.4 µM],7%[11.5 µM]
COC(=O)Cn1c(C(=O)N(C)C)cc2c1C[C@H]1CN(C(=O)c3ccccc3)[C@@](Cc3ccc(OC)cc3)(C(=O)OC)[C@@H]21,x,9%,u,x,u,-7%
C/C(=N\O)c1ccc2c3c([nH]c2c1)CCCC3,x,67%,-10%,16µM*,-28%,-3%
Cc1ccc(C(=O)[C@@H]2[C@@H]3[C@@H](C(=O)[C@@H]4OC[C@H]3O4)[C@@H]3C=Cc4ccccc4N23)cc1,x,32µM*,-8%,-2%[11.4 µM],-2%,x
COc1ccc(-c2nc(-c3ccccc3OC)no2)cc1OC,i,30%,u,16µM*,u,-11%
c1ccc2nc(-c3nc4ccccc4[nH]3)ccc2c1,0.54*,-1%,u,0.79µM*,u,5%
N#Cc1ccc(CN2CCCC3(CCN(S(=O)(=O)c4ccccc4)CC3)C2)cc1,x,14%,13µM*,1%[11.4 µM],u,19%
CC(=O)c1c(C(C)=O)c(C)n(-c2ccc(C(=O)O)cc2)c1C,>57,-11%,5%,-4%,-1%,-8%
CC1CCN(C(=O)COC(=O)c2n[nH]c3ccccc23)CC1,x,9%,1%,u,-10%,18%
COc1ccc(CNc2ncncc2-c2cccnc2)c(OC)c1,x,-5%,5%,0%[2.29 µM],10%,7%
CN(C)C(=O)c1ccc(-c2nc(Nc3ccc(F)cc3)c3ccccc3n2)cc1,x,10%,16%,-9%[2.29 µM],32µM*,u
CCOC(=O)c1c(C)n(C)c2ccc(O)c(S(=O)(=O)c3ccccc3)c12,10*,x,x,-2%[25.5 µM],x,x
O=C(Nc1cccc(S(=O)(=O)C(F)F)c1)c1ccc(Cl)c(S(=O)(=O)N2CCOCC2)c1,>57,6%,18%,0%,x,13µM*
